CRFR2-BP antag: blocks CRF-induced signaling of the CRF-BP/CRF-R2 complex; HEK293 CRF-R2/CRF-BP, CRF-induced calcium fluorescence; inhibition, % at 11.8 µM; 0.59% of 350,000 active;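 active = inhibition of the ligand-induced calcium signal above about 50% at the single tested concentration, limit read from the data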
MEKK2wt PB1 HTS: raises or lowers MEK5 binding to wildtype human MEKK2 PB1 domain; binding response (% of control), % at 10 µM; 1.1% of 290,000 active; bead flow cytometry, Alexa488-MEK5 binding to MEKK2 WT; actives lie on both sides; in the data active = binding response below about 67% or above about 130%
MEKK2 mut-MEK5: signal of MEK5 binding to mutant human MEKK2 PB1 domain | percent response, % at 10 µM | bead flow cytometry, Alexa488-MEK5 binding to MEKK2 mutant | 0.35% of 290,000 active; in the data active = percent response above about 24%, passing the limit was not always enough
CRFBP-R2 agonist: agonists of human CRF-binding protein/CRF-R2 receptor complex; HEK293 CRF-R2/CRF-BP, calcium dye fluorescence (FLIPR); percent of saturating CRF peptide response; activation, % at 13.2 µM; 0.46% of 350,000 active; AID 588473;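 active = activation of at least 50%, plus an integration ratio under a set limit after plate pattern correction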;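 also: plate controls were neutral control wells without compound for no effect and CRF at EC100 for full effect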
ABCB6 inh MLPCN: human ABCB6 transporter inhibition. 0.19% of 360,000 active. K562-ABCB6 porphyrin accumulation, flow cytometry, 1 h; hits give low values. fluorescence ratio to DMSO, % at 10 µM. Q9NP58;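 active = fluorescence ratio to DMSO below 75%, the collection mean minus 3 SD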;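 also: signal is porphyrin accumulated inside mitochondria; 100% equals median channel fluorescence of DMSO control wells; lower ratio means ABCB6 inhibition with less porphyrin fluorescence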
Target sequence (Q9NP58 whole entry, looked up): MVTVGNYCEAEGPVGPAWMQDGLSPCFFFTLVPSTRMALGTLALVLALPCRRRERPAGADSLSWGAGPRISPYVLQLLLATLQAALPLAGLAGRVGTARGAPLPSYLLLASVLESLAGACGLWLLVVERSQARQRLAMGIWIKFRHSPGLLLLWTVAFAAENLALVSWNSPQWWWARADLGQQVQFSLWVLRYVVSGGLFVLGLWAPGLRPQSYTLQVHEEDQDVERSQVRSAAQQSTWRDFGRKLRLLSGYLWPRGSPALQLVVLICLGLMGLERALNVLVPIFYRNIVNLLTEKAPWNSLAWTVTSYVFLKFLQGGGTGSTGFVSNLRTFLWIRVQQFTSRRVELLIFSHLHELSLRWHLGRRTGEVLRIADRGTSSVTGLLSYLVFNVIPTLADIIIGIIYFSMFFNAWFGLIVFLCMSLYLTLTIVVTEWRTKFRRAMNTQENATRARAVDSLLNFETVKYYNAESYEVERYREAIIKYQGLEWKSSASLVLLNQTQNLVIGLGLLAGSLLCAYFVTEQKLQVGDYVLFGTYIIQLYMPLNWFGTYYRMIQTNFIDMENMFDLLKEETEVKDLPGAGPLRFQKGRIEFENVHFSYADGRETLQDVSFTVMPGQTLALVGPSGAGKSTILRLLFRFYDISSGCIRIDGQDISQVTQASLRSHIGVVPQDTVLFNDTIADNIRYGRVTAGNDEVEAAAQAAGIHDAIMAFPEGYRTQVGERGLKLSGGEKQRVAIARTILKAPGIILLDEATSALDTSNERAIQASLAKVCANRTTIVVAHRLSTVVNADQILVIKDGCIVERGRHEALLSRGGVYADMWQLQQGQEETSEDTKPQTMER
MEKK3 PB1 HTS: modulators (inhibitors or enhancers) of MEK5 binding to human MEKK3 PB1 domain; bead-based flow cytometry, Alexa488-MEK5 binding to MEKK3; actives lie on both sides; 0 = blocked by unlabeled MEK5, 100 = vehicle; binding response (% of control), % at 10 µM; 1.4% of 290,000 active; AID 1529;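 active = binding response more than 3 SD above or below the average of its plate-row segment, actives on both sides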;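 also: Alexa488 bead fluorescence after subtracting the streptavidin-only scavenger bead signal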
MEKK2wt confirm: raises or lowers MEK5 binding to wildtype human MEKK2, retest; 2.4% of 5,900 active; bead flow cytometry, Alexa488-MEK5 binding to MEKK2 WT; actives lie on both sides; binding response (% of control), % at 10 µM; shares compounds with MEKK3 PB1 HTS; in the data active = binding response below about 16% or above about 210%; inactive = in between
MEKK2mut-MEK5: signal of MEK5 binding to mutant human MEKK2, retest; percent response, % at 10 µM; AID 1893; 2% of 5,900 active; bead flow cytometry, Alexa488-MEK5 binding to MEKK2 mutant; shares compounds with MEKK3 PB1 HTS; in the data active = percent response mostly above about 71%, no sharp cut-off; inactive = mostly below about 38%;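 also: higher means compound restores mutant binding toward wildtype level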
MEKK3 confirm: confirmation of inhibitors of MEK5 binding to human MEKK3 | shares compounds with MEKK3 PB1 HTS | bead flow cytometry, Alexa488-MEK5 binding to MEKK3; hits give low values | binding response (% of control), % at 10 µM | 1.8% of 5,900 active;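 active = binding response below 72% of control, or above a set upper limit, though filed actives all read lower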;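 also: 100% = DMSO only wells and 0% = binding blocked by excess unlabeled MEK5; lower values mean stronger disruption of MEK5 binding to MEKK3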
* = called active by the depositor; . = no result given; [ ] = dose if it differs, or a comment. Sampled rows, rich in hits. Any-hit rate of the full collection: about 2.9%.

SMILES	CRFR2-BP antag	MEKK2wt PB1 HTS	MEKK2 mut-MEK5	CRFBP-R2 agonist	ABCB6 inh MLPCN	MEKK3 PB1 HTS	MEKK2wt confirm	MEKK2mut-MEK5	MEKK3 confirm
CCCCn1c(N)c(N(CC(C)C)C(=O)CSc2n[nH]c(-c3ccc(C)cc3)n2)c(=O)[nH]c1=O	-8	.	.	1	97	.	.	.	.
O=C(CN1CCN(c2ccc(O)cc2)CC1)Nc1ccc(S(=O)(=O)N2CCCC2)cc1	0	.	.	-1	101	.	.	.	.
Cc1cc(-c2ccccc2)nc2cc(C(=O)NCCCn3ccnc3)nn12	-9	106	12	-1	95	107	.	.	.
CCOc1cc(C(=S)N2CCOCC2)ccc1OC	-2	95	0	0	98	99	.	.	.
Cc1nnc(SCc2ccccc2CSc2nnc(C)s2)s1	-9	113	0	0	94	130*	106	7	107
CCOC(=O)C(CC1=CS(=O)(=O)c2ccc(Cl)cc21)(NC(C)=O)C(=O)OCC	-2	.	.	-4	106	.	.	.	.
CCN(CC)CCCNC(=O)c1oc2ccc(S(=O)(=O)N3CC(C)CC(C)C3)cc2c1C (stereo not given)	-5	117	13	-1	95	102	.	.	.
Cc1ccccc1CCN(C(=O)Cn1nnc2ccccc21)C(C(=O)NC(C)(C)C)c1ccsc1 (stereo not given)	-14	81	-14	7	95	76*[inhibitor]	100	2	99
Nc1ccc(N)c(C(=O)O)c1	2	25*[inhibitor]	-58	9	102	47*[inhibitor]	57	-20	57*
Cc1cccc(OCc2nnc(SCC(=O)NCc3ccc4c(c3)OCO4)o2)c1	7	.	.	-2	111	.	.	.	.
COc1ccccc1NC(=O)CSc1nc(=O)n(CCN2CCOCC2)c2c1CCC2	9	.	.	0	103	.	.	.	.
COc1ccc2c(c1)C(c1ccc([N+](=O)[O-])cc1)=NNC(c1ccco1)=N2	32	97	1	-1	102	93	.	.	.
N#CC1=C(N)Oc2cc(O)c(Cl)cc2C1c1cccnc1 (stereo not given)	-20	102	12	22	99	102	.	.	.
CCN(CC)S(=O)(=O)c1ccc(N2CCOCC2)c(NC(=O)c2cc(=O)[nH]c3ccccc23)c1	3	86	-9	0	95	69*[inhibitor]	108	9	105
COc1ccc(/C=N/NC(=S)Nc2cccc(C(=O)O)c2)cc1	-24	104	-2	-2	96	105	.	.	.
COc1ccc(/C=N/n2cnc3c([nH]c4ccc(C)cc43)c2=O)cc1CN1CCCC1	11	159*	36	-1	98	132*	122	16	101
Cc1ccc(Nc2nc(NCc3ccco3)c3ccccc3n2)cc1	-15	191*	77*	7	98	107	177	49	102
CC1(C)CC(=O)C(C=Nc2ccncc2)=C(O)C1	-6	-7.0*[inhibitor]	-23	0	100	0.0*[inhibitor]	98	-6	96
Cc1cc(C)n(-c2ccc(C(=O)NC(C)C)cc2)n1	14	-5.0*[inhibitor]	-26	1	100	-1.0*[inhibitor]	98	-8	96
Cc1ccc(CSc2nc3ccsc3c(=O)n2Cc2ccccn2)cc1	17	101	1	0	94	139*	100	-2	101
Cc1ccc(C(CC(=O)O)NC(=O)CN2C(=O)c3ccccc3C2=O)cc1 (stereo not given)	-1	101	4	1	101	96	.	.	.
COC(=O)c1ccc(C(=O)OC)c(NC(=O)C(C)(C)C)c1	-6	103	-1	-5	97	109	.	.	.
COc1ccc(NC(=O)CN2C(=O)CSC(C)C2=O)c(OC)c1 (stereo not given)	3	107	0	1	93	137*	101	1	103
CSCCC(NC(=O)COc1ccccc1)C(=O)N1CCCC(C)C1 (stereo not given)	-7	103	7	-1	94	102	.	.	.
CCc1nnc(NS(=O)(=O)c2ccc(N=Cc3c(C)[nH]n(-c4ccc(C)c(C)c4)c3=O)cc2)s1	32	108	1	-2	103	160*	97	-1	102
SMILES	CRFR2-BP antag	MEKK2wt PB1 HTS	MEKK2 mut-MEK5	CRFBP-R2 agonist	ABCB6 inh MLPCN	MEKK3 PB1 HTS	MEKK2wt confirm	MEKK2mut-MEK5	MEKK3 confirm
COc1ccc(C(CCNCc2ccc(F)cc2)c2ccc(F)cc2)cc1 (stereo not given)	-93	128	5	45	91	99	.	.	.
CSc1ccc(CN(C)CC(=O)Nc2ccccc2Br)cc1	-18	102	-1	-2	98	132*	102	0	102
Cc1ccc(C(=O)CSc2cc(C)[nH]c(=O)n2)cc1	6	100	-4	0	102	98	.	.	.
CC(C)(C)Cc1nnc(NC(=O)CCC2CCCCC2)s1	-27	106	4	-1	98	102	.	.	.
COc1ccc(NS(=O)(=O)c2ccc(N3CCOCC3)c(NC(=O)c3ccc(F)cc3)c2)cc1	-19	102	-2	-1	100	103	.	.	.
NS(=O)(=O)c1cc(C(=O)O)cc(N2CCCC2)c1Oc1ccccc1	-13	.	.	0	96	.	.	.	.
CN1CCN(CCCCOc2ccccc2C=O)CC1	28	200*	28	1	98	128*	172	47	105
NC(=O)NC(=O)Nc1ccccc1Cl	-1	125	7	-1	89	130*	101	-3	95
CCn1c2c(c(=N)c3c1CCC3)CCCC2	4	101	0	0	94	103	.	.	.
CCCCn1nnnc1C1(C)CCC(=O)N1CC(F)(F)F (stereo not given)	.	.	.	.	90	.	.	.	.
N#C/C(=C\c1ccc(Sc2ccc(Cl)cc2)o1)c1nc2ccccc2[nH]1	-30	150*	14	4	107	102	131	14	102
Cc1c(NC(=O)Nc2cccc(C#N)c2)c(=O)n(-c2ccccc2)n1C	0	103	1	0	98	101	.	.	.
CN(C)CC(CCC(CN(C)C)C(O)(c1ccccc1)c1ccccc1)C(O)(c1ccccc1)c1ccccc1 (stereo not given)	-5	149*	21	8	.	108	161	45	117
CSc1ccc(NC(=O)NCCN2CCc3ccccc3C2)cc1	-24	86	-20	-4	99	49*[inhibitor]	132	17	107

Assay outcomes (PubChem BioAssay)
